Data taken from the antibiotic and cytotoxicity screens of Wong et al. (2023).
The campaign covered roughly 39,000 compounds. About 3,300 (8.5%) were called active. Shown is part of a subset that was picked to be rich in actives.

test system: HepG2; assay: cytotoxicity call (relative viability < 0.9); details: 10 µM

Structure (SMILES)	cytotoxicity call
C[C@H](CO)N1C[C@H](C)[C@@H](CN(C)Cc2ccc(-c3ccccc3)cc2)Oc2c(NS(=O)(=O)c3ccc(F)cc3)cccc2C1=O	active
CS(=O)(=O)N1C[C@H](O)COC[C@H]2O[C@@H](CC(=O)NCc3ccccc3)CC[C@@H]21	inactive
COc1ccc2c3c(n(c2c1)C)[C@H](CO)N(C[C@]13CN(C1)S(=O)(=O)C)C(=O)CN(C)C	inactive
CCCCC[C@@H](C[C@@H](CC(=O)O)O[C@H]1O[C@@H](CO)[C@@H](O[C@H]2O[C@@H](CO)[C@@H](O)[C@@H](O)[C@@H]2O)[C@@H](O)[C@@H]1O)OC(=O)C[C@H](O)C[C@H](CCCCC)O[C@H]1O[C@@H](CO)[C@@H](O)[C@@H](O)[C@@H]1O	inactive
C[C@@H]1CN([C@H](C)CO)C(=O)c2cc(NC(=O)Cc3ccccc3)ccc2O[C@@H]1CN(C)C(=O)Nc1cccc2ccccc12	inactive
N#CCNC(=O)Cc1ccccc1	inactive
Cc1noc(C)c1NC(=O)Nc1ccc2c(c1)C(=O)N([C@H](C)CO)C[C@H](C)[C@H](CN(C)S(=O)(=O)c1ccc(F)cc1)OCCCC[C@@H](C)O2	inactive
CCn1cc(C(=O)O)c(=O)c2cc(F)c(N3CCNC(C)C3)c(F)c21.Cl (stereo unspecified)	inactive
COc1ccc(NC(=O)Nc2ccc3c(c2)C(=O)N([C@H](C)CO)C[C@@H](C)[C@H](CN(C)C(=O)Nc2ccc4c(c2)OCO4)OCCCC[C@@H](C)O3)cc1	inactive
C[C@H]1CCCCO[C@H](CN(C)C(=O)Nc2ccc(C(F)(F)F)cc2)[C@@H](C)CN([C@@H](C)CO)C(=O)c2cc(NS(=O)(=O)c3cn(C)cn3)ccc2O1	inactive
O=C(NO)c1ccc(-c2cn(CC(=O)N3CCOCC3)nn2)s1	inactive
C[C@H]1CCCCO[C@@H](CN(C)Cc2ccc(C(F)(F)F)cc2)[C@@H](C)CN([C@@H](C)CO)C(=O)c2cc(NC(=O)Nc3ccc(C(F)(F)F)cc3)ccc2O1	active
O=C(C1CCC1)N1CCOCC1	inactive
C[C@@H]1CN([C@@H](C)CO)C(=O)Cc2cc(NC(=O)Nc3cccc4ccccc34)ccc2O[C@@H]1CN(C)C(=O)Nc1ccc(C(F)(F)F)cc1	inactive
CC(=O)O.N=C(N)NN=Cc1c(Cl)cccc1Cl	inactive
C[C@H]1CN([C@@H](C)CO)C(=O)Cc2cc(NS(=O)(=O)c3ccccc3)ccc2O[C@H]1CN(C)Cc1ccc(Cl)c(Cl)c1	inactive
Cc1noc(C)c1S(=O)(=O)Nc1ccc2c(c1)C(=O)N([C@H](C)CO)C[C@@H](C)[C@@H](CN(C)Cc1ccccc1)O2	inactive
COCC#Cc1ccc2c(c1)O[C@H](CN(C)C(=O)Nc1ccccc1F)[C@@H](C)CN([C@H](C)CO)S2(=O)=O	inactive
C[C@@H]1CN([C@H](C)CO)C(=O)c2cccc(NC(=O)Nc3ccc4c(c3)OCO4)c2O[C@@H]1CN(C)Cc1ccc(C(=O)Nc2ccccc2N)cc1	inactive
C[C@@H]1CCCCO[C@H](CN(C)C(=O)CCCN(C)C)[C@@H](C)CN([C@@H](C)CO)C(=O)c2cc(NC(=O)Nc3ccc(F)cc3)ccc2O1	inactive
C[C@@H]1CN([C@@H](C)CO)C(=O)c2cc(NC(=O)Nc3ccc(C(F)(F)F)cc3)ccc2O[C@H]1CN(C)Cc1ccncc1	active

Structure (SMILES)	cytotoxicity call
Cc1noc(C)c1S(=O)(=O)Nc1cccc2c1O[C@@H](CN(C)S(=O)(=O)c1cccs1)[C@@H](C)CN([C@@H](C)CO)C2=O	inactive
COc1ccccc1-c1ccc2n(c1=O)C[C@H]1[C@H](CO)[C@@H](C(=O)NCC3CC3)N(S(C)(=O)=O)[C@@H]21	inactive
C[C@@H]1CCCCO[C@H](CN(C)S(=O)(=O)c2ccc(Cl)cc2)[C@@H](C)CN([C@@H](C)CO)C(=O)c2cc(NC(=O)NC3CCCCC3)ccc2O1	inactive
C[C@@H]1CCCCO[C@H](CN(C)S(=O)(=O)c2ccccc2)[C@@H](C)CN([C@H](C)CO)C(=O)c2cc(NC(=O)Nc3ccccc3)ccc2O1	inactive
C[C@@H]1[C@@H]([Si](C)(C)F)[C@H](CCn2cc([C@H](O)c3ccccc3)nn2)O[C@@]12C(=O)N(c1ccccc1)c1ccccc12	active
C[C@@H]1CN([C@@H](C)CO)C(=O)Cc2cc(NC(=O)Nc3ccc(C(F)(F)F)cc3)ccc2O[C@@H]1CN(C)Cc1ccc(C(=O)Nc2ccccc2N)cc1	active
CC(C)Cc1nc2ccccc2[nH]1	inactive
C[C@@H]1CN([C@H](C)CO)C(=O)c2cccc(NC(=O)Nc3ccc(C(F)(F)F)cc3)c2O[C@H]1CN(C)Cc1ccc(-c2ccccc2)cc1	inactive
O=C(N[C@@H](c1ccc(-c2ccccc2)cc1)c1cnccn1)C1CCN(Cc2cccc(C(F)(F)F)c2)CC1	inactive
Nc1c[nH]ccc1=O	inactive
C[C@H]1CN([C@@H](C)CO)C(=O)c2cccc(NC(=O)Nc3ccccc3)c2O[C@H]1CN(C)Cc1ccc(Oc2ccccc2)cc1	inactive
COc1ccc(NC(=O)[C@@H]2[C@H](c3ccc(C)cc3)CC(=O)N2C(=O)OCc2ccccc2)c2ncccc12	inactive
C[C@@H]1CN([C@H](C)CO)C(=O)Cc2cc(NC(=O)CCCCCC(=O)Nc3ccccc3N)ccc2O[C@@H]1CN(C)Cc1ccc(-c2ccccc2)cc1	active
COCC#Cc1ccc2c(c1)O[C@H](CN(C)Cc1ccc(F)cc1)[C@H](C)CN([C@@H](C)CO)S2(=O)=O	inactive
N[C@H](CO)C(=O)O	inactive
C[C@H](CO)N1C[C@H](C)[C@H](CN(C)Cc2ccc(C(=O)Nc3ccccc3N)cc2)Oc2ccc(NC(=O)Nc3cccc4ccccc34)cc2C1=O	active
COc1ccc([N+](=O)[O-])cc1CNCCO	inactive
COC(=O)[C@H]1c2cc3c(c(O)c2[C@@H](O[C@@H]2O[C@H](C)[C@H](OC)[C@](C)(OC)[C@@H]2OC)C[C@@]1(C)O)C(=O)c1c(O)cc2c(c1C3=O)O[C@H]1O[C@@]2(C)[C@@H](O)[C@H](N(C)C)[C@@H]1O	active
Cc1ccc(S[C@]2(C(=O)NC3CC3)CC(=O)N(Cc3ccccc3C(F)(F)F)[C@@H]2c2ccc(CO)cc2)cc1	inactive
C[C@@H]1CCCCO[C@H](CN(C)C(=O)NC2CCCCC2)[C@@H](C)CN([C@H](C)CO)C(=O)c2cc(NC(=O)Nc3ccc(C(F)(F)F)cc3)ccc2O1	inactive
COc1ccc(CN(C)C[C@H]2Oc3ccc(NC(=O)Nc4cccc5ccccc45)cc3CC(=O)N([C@H](C)CO)C[C@H]2C)cc1	active

Structure (SMILES)	cytotoxicity call
CCN(CC)C(=O)c1ccc[n+](CC(N)=O)c1	inactive
COc1ccc(NC(=O)N(C)C[C@H]2OCCCC[C@H](C)Oc3ccc(NS(=O)(=O)c4cccs4)cc3C(=O)N([C@H](C)CO)C[C@@H]2C)cc1	inactive
C[C@@H]1CN([C@H](C)CO)C(=O)Cc2cc(NC(=O)Nc3ccccc3)ccc2O[C@H]1CN(C)Cc1ccc(C(F)(F)F)cc1	inactive
C=C/C=C/[C@H]1C(=C)CN([C@H](Cc2ccc(-n3cc(COc4ccccc4/C=C(C)/C=C/C(=O)NO)nn3)cc2)C(=O)OC)[C@@H]1[C@H](O)Cc1ccccc1	inactive
Cc1noc(C)c1NC(=O)Nc1ccc2c(c1)C(=O)N([C@H](C)CO)C[C@@H](C)[C@H](CN(C)Cc1ccc(Oc3ccccc3)cc1)O2	inactive
C[C@H](CO)N1C[C@H](C)[C@@H](CN(C)Cc2ccc(C(=O)Nc3ccccc3N)cc2)Oc2ccc(NC(=O)Nc3cccc4ccccc34)cc2C1=O	inactive
C[C@@H](O)CN1CCN(S(=O)(=O)C2CC2)CC1	inactive
C[C@@H]1CCCCO[C@H](CN(C)Cc2ccccc2)[C@H](C)CN([C@H](C)CO)C(=O)c2cc(NC(=O)NC3CCCCC3)ccc2O1	inactive
C[C@H](O)C#Cc1ccc2c(c1)O[C@@H](CN(C)C(=O)C1CCCCC1)[C@@H](C)CN([C@H](C)CO)S2(=O)=O	inactive
COc1ccc(NC(=O)Nc2ccc3c(c2)C(=O)N([C@@H](C)CO)C[C@H](C)[C@H](CN(C)Cc2ccc(-c4ccccc4)cc2)O3)cc1	inactive
C[C@@H]1CN([C@@H](C)CO)C(=O)c2cc(NC(=O)Nc3ccccc3)ccc2O[C@@H](C)CCCCO[C@H]1CN(C)Cc1ccc(Cl)c(Cl)c1	inactive
C[C@@H]1CN([C@H](C)CO)C(=O)c2cc(NS(=O)(=O)c3cn(C)cn3)ccc2O[C@@H](C)CCCCO[C@@H]1CN(C)S(=O)(=O)c1ccccc1	inactive
O=C(C[C@@H]1C[C@@H]2c3cc(NC(=O)c4ccc5c(c4)OCO5)ccc3O[C@@H]2[C@H](CO)O1)NCC(F)(F)F	inactive
C[C@H]1CN([C@@H](C)CO)C(=O)c2cc(NS(=O)(=O)c3ccc(Cl)cc3)ccc2O[C@@H]1CN(C)C(=O)Nc1ccc(C(F)(F)F)cc1	inactive
Cc1ccc(S(=O)(=O)Nc2ccc3c(c2)C(=O)N([C@@H](C)CO)C[C@H](C)[C@@H](CN(C)S(=O)(=O)c2ccc(Cl)cc2)OCCCC[C@H](C)O3)cc1	active
C[C@@H]1CN([C@@H](C)CO)C(=O)Cc2cc(NC(=O)c3ccncc3)ccc2O[C@@H]1CN(C)S(=O)(=O)c1cccs1	active
COc1ccc(C#Cc2ccc3c(c2)O[C@H](CN(C)S(=O)(=O)c2ccccc2F)[C@@H](C)CN([C@H](C)CO)S3(=O)=O)cc1	inactive
O=C(O)CCC(=O)N1CC(=O)Nc2ccccc21	inactive
C[C@@H]1CN([C@H](C)CO)C(=O)c2cccc(NC(=O)Nc3ccc(F)cc3)c2O[C@@H]1CN(C)Cc1ccc(C(F)(F)F)cc1	inactive
